This note sets out measurements from PubChem BioAssay.

A short description of test [1]: liver-stage malaria parasite growth inhibition, primary screen, cell-based, HepG2, luciferase luminescence, HepG2 viability (AID 624349; in the data active means parasite load remaining mostly below about 12%, no sharp cut-off; inactive means mostly above about 10%;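 further: 100% = mean of DMSO negative control wells on the same plate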). To be noted: P. berghei liver stage in HepG2, luciferase luminescence, concentration not given here; parasite load remaining: stronger effect = lower value; viability: measured here: HepG2 viability without parasites.
Test [2] is described as follows: viability rescue of complex I mutant cybrids, primary screen, cell-based, galactose medium, ATP luminescence (AID 1645843;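 active means z-score of at least 1.8 in each of two replicates, scored against plate mean and spread of sample wells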;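 further: positive z means more ATP and so rescue of galactose-driven cybrid death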). The conditions noted are these: complex I mutant cybrid cells, 72 h, stronger effect = higher value.
The target of test [3] is Mitogen-activated protein kinase 7 (Homo sapiens) (UniProt Q13164). Briefly: ERK5 transactivation activators in reporter cells, primary screen, cell-based, HTS (AID 1508626;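 active means luciferase signal above three times the same-plate solvent-only control wells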;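 further: luciferase driven by Gal4-ERK5 fusion binding five Gal4 sites before minimal TATA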). The conditions noted are these: HeLa Gal4-ERK5 transactivation, 18 h, at 5 µM, stronger effect = higher value.
Mitogen-activated protein kinase 7 (Homo sapiens), sequence (Q13164 whole entry, looked up, the tested form may be a part): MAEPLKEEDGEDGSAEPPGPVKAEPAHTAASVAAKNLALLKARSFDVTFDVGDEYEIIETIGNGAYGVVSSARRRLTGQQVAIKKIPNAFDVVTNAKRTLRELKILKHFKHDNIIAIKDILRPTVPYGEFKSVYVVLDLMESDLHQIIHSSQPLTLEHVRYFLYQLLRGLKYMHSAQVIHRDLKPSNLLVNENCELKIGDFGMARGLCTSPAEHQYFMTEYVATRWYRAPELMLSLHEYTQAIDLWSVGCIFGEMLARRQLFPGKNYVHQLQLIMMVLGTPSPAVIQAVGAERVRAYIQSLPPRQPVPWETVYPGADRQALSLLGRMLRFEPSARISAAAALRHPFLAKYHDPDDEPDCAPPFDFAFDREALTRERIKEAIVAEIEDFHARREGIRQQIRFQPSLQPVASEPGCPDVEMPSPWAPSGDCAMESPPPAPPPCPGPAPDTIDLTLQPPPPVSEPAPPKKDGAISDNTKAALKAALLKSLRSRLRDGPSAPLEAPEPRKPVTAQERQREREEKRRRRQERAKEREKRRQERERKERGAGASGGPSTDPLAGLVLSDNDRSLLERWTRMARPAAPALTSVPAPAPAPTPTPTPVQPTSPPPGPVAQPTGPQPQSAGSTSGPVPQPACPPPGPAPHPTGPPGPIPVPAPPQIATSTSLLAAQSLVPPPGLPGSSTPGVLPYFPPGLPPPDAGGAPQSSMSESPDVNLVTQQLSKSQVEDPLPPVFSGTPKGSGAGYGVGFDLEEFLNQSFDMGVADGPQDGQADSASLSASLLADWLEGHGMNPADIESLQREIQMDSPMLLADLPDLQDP
The nature of test [4]: kinase inhibitors against Plasmodium liver-stage infection, cell-based, known kinase inhibitor set, luminescence, hepatoma host viability (AID 624392; call rule not given here;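 further: infected cells incubated roughly two days before readout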). The conditions noted are these: Plasmodium liver stage in hepatoma cells, luciferase luminescence, concentration not given here; liver cell % of control: measured here: host liver cell viability; parasite % of control: stronger effect = lower value.

Test [5] can be described thus: LFS_MB_1R medulloblastoma cell growth inhibition, synergistic combos for chromothripsis tumors, cisplatin or BGB combos (AID 1671452).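 Further: cells exposed for 96 hours before readout.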 To be noted: LFS_MB_1R medulloblastoma cells, stronger effect = higher value.
The nature of test [6]: CRL2098 osteosarcoma cell growth inhibition, synergistic combos for chromothripsis tumors, BGB or cisplatin IC20 combos (AID 1671454).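 Further: cells exposed for 96 h before readout; 0% = vehicle DMSO and 100% = killing by high DMSO.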 The conditions noted are these: CRL2098 osteosarcoma cells, drug combinations, stronger effect = higher value.
Test [7] is described as follows: HD-MB03 medulloblastoma cell growth inhibition, synergistic combos for chromothripsis tumors, BGB or cisplatin IC20 combos (AID 1671455; in the data active means inhibition above about 83%;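 further: 0% = vehicle DMSO and 100% = high DMSO as cytotoxic control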). The conditions noted are these: HD-MB03 medulloblastoma cells, stronger effect = higher value.
Test [8] is described as follows: UWB1.289 ovarian carcinoma cell growth inhibition, synergistic combos for chromothripsis tumors, BGB or cisplatin combos (AID 1671456).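 Further: cells exposed to compound for four days; 0% = vehicle DMSO and 100% = killing by high DMSO.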 The conditions noted are these: UWB1.289 ovarian carcinoma cells, stronger effect = higher value.
Test [9] can be described thus: LFS_MB_2R medulloblastoma cell growth inhibition, synergistic combos for chromothripsis tumors, cisplatin combos (AID 1671457).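 Further: cells exposed to compound for four days before readout.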 To be noted: LFS_MB_2R medulloblastoma cells, stronger effect = higher value.
Test [10] can be described thus: UWB1.289_BRCA1 ovarian cancer growth, cell-based, BGB or cisplatin combinations (AID 1671459). To be noted: UWB1.289 BRCA1 ovarian carcinoma, drug combinations, stronger effect = higher value.
Test [11] is described as follows: human astrocyte viability loss, single and combined drugs, cytotoxicity control for chromothriptic childhood tumor combination screen, cell-based, BGB or cisplatin IC20 combos (AID 1671460).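 Further: cells exposed to compounds for 96 hours before viability readout; 0% = vehicle and 100% = killing control.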 To be noted: Human astrocytes, drug combinations, stronger effect = higher value.
The nature of test [12]: growth inhibition of CRL1545 osteosarcoma cells, cell-based, cisplatin and BGB IC20 combos (AID 1671464).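 Further: cells exposed to compound for 96 hours before readout; 0% = vehicle DMSO and 100% = high DMSO killing control.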 To be noted: stronger effect = higher value.
Test [13] concerns the target NAD(+) hydrolase SARM1 (Homo sapiens) (UniProt Q6SZW1). The experiment in a line: SARM1 TIR NADase inhibitors, cell lysate, NAD-Glo luminescence (AID 1508614;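 active means compound whose remaining NAD level is above about 45 nM, limit read from the data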). To be noted: SAM-TIR HEK293T lysate NADase, at 1 µM, stronger effect = higher value.
The nature of test [14]: hESC survival regulators, cell-based (AID 493140; call rule not given here;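 further: cells exposed to compounds for four days before counting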). The conditions noted are these: human embryonic stem cell survival screen; stronger effect = higher value.
[15] abbreviates: measured here: combination with BGB IC40, at 0.05 µM.
[16] abbreviates: measured here: combination with cisplatin, at 0.5 µM.
The mark [17] stands for this setting: measured here: combination with cisplatin, at 5 µM.
Where [18] appears, read: measured here: combination with BGB at IC20, at 0.5 µM.
The mark [19] stands for this setting: measured here: combination with cisplatin at IC20, at 0.5 µM.
The mark [20] stands for this setting: measured here: combo with BGB at IC20, at 0.5 µM.
Setting [21] is: measured here: combo with cisplatin at IC20, at 0.5 µM.
Where [22] appears, read: measured here: inhibition with BGB combination, at 0.05 µM.
Where [23] appears, read: measured here: inhibition with cisplatin combination, at 0.05 µM.
The mark [24] stands for this setting: BGB combination, concentration series, at 5 µM.
Setting [25] is: cisplatin combination, concentration series, at 5 µM.
Where [26] appears, read: measured here: combo with BGB IC20, at 0.5 µM.
The mark [27] stands for this setting: measured here: combo with cisplatin IC20, at 0.5 µM.
The mark [28] stands for this setting: measured here: with BGB IC20 combination, at 0.5 µM.
Where [29] appears, read: measured here: with cisplatin IC20 combination, at 0.5 µM.

Structures are written as SMILES. Several values for one entry are separate records, joined by “and”; a condition that tells them apart may be missing. Equal values may be shown once. Where a structure was tested more than once in an assay, its records may differ in their call. Activity calls are given as the source filed them. Unless noted, no stated cut-off is given here; in the data, active means inhibition above about 80%; inactive means the rest.

NAD(+) hydrolase SARM1 (Homo sapiens), sequence (Q6SZW1 whole entry, looked up): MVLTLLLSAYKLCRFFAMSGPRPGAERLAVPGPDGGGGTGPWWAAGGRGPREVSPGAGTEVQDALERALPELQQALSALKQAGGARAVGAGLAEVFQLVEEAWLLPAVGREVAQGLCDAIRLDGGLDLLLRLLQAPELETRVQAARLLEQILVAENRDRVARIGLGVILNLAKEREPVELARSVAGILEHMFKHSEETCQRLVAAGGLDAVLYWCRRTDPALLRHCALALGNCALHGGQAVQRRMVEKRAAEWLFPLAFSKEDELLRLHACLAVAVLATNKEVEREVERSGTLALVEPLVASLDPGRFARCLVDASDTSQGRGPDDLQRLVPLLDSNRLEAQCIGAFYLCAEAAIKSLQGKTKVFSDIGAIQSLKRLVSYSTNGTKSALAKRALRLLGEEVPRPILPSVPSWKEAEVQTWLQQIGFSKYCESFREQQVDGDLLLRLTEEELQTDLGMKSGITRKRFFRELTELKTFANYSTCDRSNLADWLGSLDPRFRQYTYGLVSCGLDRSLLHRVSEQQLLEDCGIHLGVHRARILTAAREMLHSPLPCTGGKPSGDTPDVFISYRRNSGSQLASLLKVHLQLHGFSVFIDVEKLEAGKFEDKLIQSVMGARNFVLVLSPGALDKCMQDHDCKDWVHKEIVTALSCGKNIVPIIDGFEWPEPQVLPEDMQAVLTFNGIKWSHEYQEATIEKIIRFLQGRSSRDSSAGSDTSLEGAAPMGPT

The viability is a read-out of living cells in per cent, often relative to untreated cells. Consider `C=C(c1ccc(C(=O)O)cc1)c1cc2c(cc1C)C(C)(C)CCC2(C)C`, for which, in [1], the parasite load remaining was 34.5% (inactive) and the viability came to 146%. In addition, in test [2], the z-score is 0.715 (inactive).

Take `CC[C@H](/C=C/[C@@H](C)[C@H]1CC[C@H]2[C@@H]3CC=C4C[C@@H](O)CC[C@]4(C)[C@H]3CC[C@]12C)C(C)C`: the luciferase signal in test [3] was 52 AU (inactive).

In the case of `O=C(NCCCNc1nc(Nc2cccc(NC(=O)N3CCCC3)c2)ncc1I)c1cccs1`, in test [4], the liver cell % of control was 74.4% and 44.5% and 88.3%; the parasite % of control is 0.4% (inactive) and 0.22% (inactive) and 6.81% (inactive).

One may read the inhibition as the drop in the measured response relative to a control, in per cent. As to `CN(C)Cc1c(C(=O)NCCOc2ccc(C(=O)NO)cc2)oc2ccccc12`, the inhibition is 45.6% (inactive) in [5] (at 0.5 µM); -17% in [5] (setting [15]); 62.1% in [5] (setting [16]); 98.2% in [5] (setting [17]); 25.5% (inactive) in test [6] (at 0.5 µM); 32.6% in [6] (setting [18]). The inhibition in [6] (setting [19]) was 21.9%; in [7] (at 0.5 µM) it was 99.3% (active); in test [7] (setting [20]), 99.1%; in test [7] (setting [21]), 99.5%; in test [8] (at 0.5 µM) it was 49.7% (inactive); in [8] (setting [22]), 11.1%. Further, the inhibition in test [8] (setting [23]) is 27.1%; in [9] (at 0.5 µM) it was 51.5% (inactive); in test [9] (setting [16]) it was 71.4%; in test [9] (setting [17]) it was 106%; in test [10] (setting [24]), 111%; in test [10] (at 0.5 µM), 59.3% (inactive). Further, the inhibition in test [10] (setting [25]) is 125%; in test [11] (at 0.5 µM) it was 49.9% (inactive); in [11] (setting [26]) it was 45%; in [11] (setting [27]), 44%; in [12] (at 0.5 µM) it was 80.7% (active); in test [12] (setting [28]) it was 78.9%. Also, the inhibition was 81.1% in test [12] (setting [29]); 38.5% in test [12] (single agent, at 0.05 µM); 96.4% in test [12] (single agent, at 5 µM).

On to `CC1(C)O[C@@H]2C[C@H]3[C@@H]4CCC5=CC(=O)C=C[C@]5(C)[C@H]4[C@@H](O)C[C@]3(C)[C@]2(C(=O)CO)O1`, for which the remaining NAD in test [13] is 10 nM (inactive). Also, the luciferase signal in test [3] was 172 AU (inactive).

For `COc1ccc(-c2nc(N3CCOCC3)c3sc(CN(C)c4ncc(C(=O)NO)cn4)cc3n2)cn1`, the inhibition was 93% (active) and 88.4% (active) in test [5] (at 0.5 µM); 27.1% and 15.8% in [5] (setting [15]); 91.8% and 93.4% in [5] (setting [16]); 100% and 102% in [5] (setting [17]); 77.2% (inactive) and 40.2% (inactive) in [6] (at 0.5 µM); 83.7% and 62.7% in test [6] (setting [18]). Also, the inhibition is 71.6% and 16.5% in test [6] (setting [19]); 99.8% (active) in test [7] (at 0.5 µM); 99.7% in [7] (setting [20]); 99.9% and 99.8% in test [7] (setting [21]); 74.5% (inactive) and 79.8% (inactive) in [8] (at 0.5 µM); 5.77% and 13.7% in [8] (setting [22]). Besides, the inhibition in test [8] (setting [23]) was -4.75% and -1.55%; in test [9] (at 0.5 µM) it was 82.2% (active) and 85.4% (active); in test [9] (setting [16]) it was 93.9% and 97.3%; in test [9] (setting [17]), 110% and 105%; in test [10] (setting [24]) it was 118% and 117%; in [10] (at 0.5 µM), 79.8% (inactive) and 83.2% (active). For the same compound, the inhibition in [10] (setting [25]) is 127% and 131%; in test [11] (at 0.5 µM) it was 101% (active) and 102% (active); in test [11] (setting [26]) it was 103% and 104%; in test [11] (setting [27]), 100% and 101%; in [12] (at 0.5 µM) it was 88.6% (active) and 47.7% (inactive); in test [12] (setting [28]) it was 89.3% and 57.8%. For the same compound, the inhibition in test [12] (setting [29]) is 88% and 41.7%; in test [12] (single agent, at 0.05 µM) it was 21.7% and -65.8%; in [12] (single agent, at 5 µM), 99.3% and 99%.

`CC[C@H](CO)Nc1nc(NCc2ccccc2)c2ncn(C(C)C)c2n1`: the survival in [14] is 75.1 (inactive). Further, in test [1], the parasite load remaining is 29.6% (inactive) and the viability came to 68.3%.

As to `C[C@H]1[C@H](C)CC[C@]2(C(=O)O)CC[C@]3(C)C(=CC[C@@H]4[C@@]5(C)C[C@@H](O)[C@H](O)[C@@](C)(CO)[C@@H]5CC[C@]43C)[C@H]12`, the luciferase signal in test [3] was 36 AU (inactive).

On to `CN(C)CC(C)(C)CNc1nn2c(-c3ccccc3)nnc2cc1C1CCC1`, for which, in [4], the liver cell % of control was 58.5% and 89.5% and 101%; the parasite % of control is 54.4% (inactive) and 60.7% (inactive) and 52.9% (inactive).

Take `O=C(O)CCCc1c[nH]c2ccccc12`: in [2], the z-score is 1.11 (inactive).

For the compound `CO[C@H]1/C=C/O[C@@]2(C)Oc3c(C)c(O)c4c(O)c(c5c(nc6cc(C)ccn65)c4c3C2=O)NC(=O)/C(C)=C\C=C\[C@H](C)[C@H](O)[C@@H](C)[C@@H](O)[C@@H](C)[C@H](OC(C)=O)[C@@H]1C`, the remaining NAD in [13] was 10 nM (inactive). Further, the luciferase signal in test [3] was 32 AU (inactive).
